FAK inh: FAK kinase inhibitors, primary screen, biochemical. Focal adhesion kinase 1 (Homo sapiens), Q05397. biochemical FAK kinase activity assay. inhibition, %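 (tested at 7 µM)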. 97,000 tested, 0.84% active. AID 727, 2007;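 further: 0% = DMSO and 100% = reference compound high control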
Smad3 inh: Smad3/FoxH1 peptide binding inhibitors, primary screen, biochemical, TR-FRET | Mothers against decapentaplegic homolog 3 (Homo sapiens), P84022 | TR-FRET Smad3/Dy647-FoxH1 peptide binding, europium anti-His | inhibition, % at 25 µM | 88,000 tested, 0.29% active | AID 630, 2007;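 active means compounds that reduce the energy-transfer binding signal between the protein and its labelled peptide by more than half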;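 further: 0% = Smad3 plus labelled peptide maximal FRET and 100% = peptide-only background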
Calb biofilm kill: clotrimazole potentiators killing Candida biofilms, primary screen, with clotrimazole, Alamar Blue; C. albicans biofilm + clotrimazole; inhibition, % at 6 µM; 85,000 tested, 0.14% active; AID 834, 2007;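 active means inhibition above 20%; inactive means inhibition below 20%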;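 further: preformed 24 hr biofilms exposed to compound for 48 hr; 0% = biofilm without compound and 100% = blank killed by clotrimazole plus chlorhexidine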
ERa SRC1 pot: enhancers of ERα–SRC-1 coactivator binding, primary screen, biochemical, TR-FRET, ERα LBD, low estradiol | Estrogen receptor (Homo sapiens), P03372 | TR-FRET ERalpha-LBD/SRC-Cy5 coactivator binding, 2 h; 100 = basal binding, no effect | coactivator binding (% of control), % at 25.6 µM | 86,000 tested, 1.3% active | AID 639, 2007; in the data active means activity above about 200%;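 further: binding measured in presence of low estradiol as agonist stimulus; 0% = peptide alone without receptor and 100% = receptor with peptide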
ERb coact inh: inhibitors of ERβ-SRC1 coactivator interaction, primary screen, biochemical, TR-FRET, ERβ LBD, SRC-1 peptide | Estrogen receptor beta (Homo sapiens), Q92731 | TR-FRET ER-beta LBD / SRC1-Cy5 peptide binding; receptor agonist-loaded with 1 µM estradiol | inhibition, % at 25.6 µM | 86,000 tested, 1.3% active | AID 633, 2007;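 active means compounds whose percent inhibition of the receptor-coactivator binding signal exceeds about 50% in the single-dose screen, limit read from the data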;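 further: 0% = receptor plus peptide wells without compound and 100% = peptide-only wells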
Target sequence (Q92731 whole entry, looked up, the tested form may be a part): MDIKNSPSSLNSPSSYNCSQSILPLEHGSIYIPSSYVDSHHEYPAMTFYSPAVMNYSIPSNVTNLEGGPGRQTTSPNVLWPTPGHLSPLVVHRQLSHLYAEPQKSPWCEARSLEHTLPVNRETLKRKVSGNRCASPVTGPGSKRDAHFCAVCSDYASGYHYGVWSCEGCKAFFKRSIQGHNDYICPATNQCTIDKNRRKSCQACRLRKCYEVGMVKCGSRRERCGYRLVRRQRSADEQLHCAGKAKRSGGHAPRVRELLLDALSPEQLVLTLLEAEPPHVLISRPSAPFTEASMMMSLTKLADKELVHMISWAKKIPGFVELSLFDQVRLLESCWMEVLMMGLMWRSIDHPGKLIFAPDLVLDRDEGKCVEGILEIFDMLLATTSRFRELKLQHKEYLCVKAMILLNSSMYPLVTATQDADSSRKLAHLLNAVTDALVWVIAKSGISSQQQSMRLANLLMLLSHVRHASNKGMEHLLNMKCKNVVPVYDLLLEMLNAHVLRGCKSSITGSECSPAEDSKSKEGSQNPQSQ
ERa SRC1 inh: ERα–SRC-1 coactivator interaction inhibitors, primary screen, biochemical, TR-FRET, ERα LBD, estradiol-bound | Estrogen receptor (Homo sapiens), P03372 | TR-FRET ER-alpha LBD / SRC-1 peptide | inhibition, % at 25.6 µM | 86,000 tested, 1.7% active; in the data active means inhibition above about 50%;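 further: 0% = receptor plus peptide control and 100% = peptide only without receptor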
FAK inh confirm: FAK kinase inhibitors, retest, confirmation, biochemical. shares compounds with FAK inh. inhibition, % at 7 µM. 750 tested, 28% active. FAK kinase biochemical inhibition assay
Numbers without * were called inactive; . = no result shown; [ ] = another dose, or the depositor's remark. Rows were chosen to be rich in hits. Some 3.3% of all compounds tested hit in one or more screens of this group. Unless noted, no stated cut-off is given here; in the data, active means inhibition above about 19%; inactive means the rest.

SMILES	FAK inh	Smad3 inh	Calb biofilm kill	ERa SRC1 pot	ERb coact inh	ERa SRC1 inh	FAK inh confirm
Cc1cc2nnc(SC(C)C#N)n2c2ccccc12 (centres undefined)	35*	.	.	.	.	.	14
O=C(O)[C@@H]1[C@H](C(=O)NCc2cccnc2)[C@@H]2C=C[C@H]1O2	.	7	.	.	.	.	.
CCS(=O)(=O)N1CCC(NC(=O)C2CCCCC2)CC1	3	6	0	101	-5	5	.
c1nc(N2CCOCC2)c2c3c(sc2n1)CCCC3	28*	-9	4	105	2	-2	-1
CC(C)c1nc(SCC(=O)Nc2nc3c(s2)CCCC3)c2ccccc2n1	20*	.	.	.	.	.	8
CCOC(=O)c1c(C)oc2c1c(C(c1cccnc1)N1CCCCC1)c(O)c1ccccc12 (centres undefined)	4	74*	-1	45	67*	68*	.
O=C(COc1ccc2c(c1)CCC2)N1CCc2ccccc21	0	-4	3	123	-10	-7	.
CCCCn1c(NC(=O)c2ccccc2Cl)c(C#N)c2nc3ccccc3nc21	28*	80*	-6	69	12	9	-1
COc1ccc(-c2oc3ncn(CCN4CCOCC4)c(=N)c3c2-c2ccc(OC)cc2)cc1	20*	1	10	120	-10	-5	1
CC(CC(=O)NC1CCCC1)c1ccccc1 (centres undefined)	-8	4	-3	119	-4	0	.
CCN(CC)C(=O)COc1ccc(-c2ccccc2)cc1	1	3	0	95	39	5	.
C=C(Cl)COc1ccc2c(CCC)cc(=O)oc2c1	0	6	7	111	-28	-5	.
Cc1nnc(NC(=O)CSc2nc(C(C)C)nc3ccccc23)s1	46*	.	.	.	.	.	23*
O=C(O)CCCSc1nc2ccccc2s1	.	-5	.	.	.	.	.
CC(=O)Nc1sc(NC(=O)c2ccccc2)nc1-c1cccs1	.	-5	6	136	4	-12	.
Nc1ncnc2nc(SCc3ccc(Cl)cc3Cl)[nH]c12	25*	.	.	.	.	.	16
CCOC(=O)N1CCN(C(=O)CSc2nc3c(cnn3-c3ccc(C)cc3)c(=O)[nH]2)CC1	.	0	-3	112	-7	-5	.
Cc1nnc(NCc2ccncc2)c2ccccc12	23*	4	3	179	50*[fluorescence artefact?]	60*[fluorescence artefact?]	7
Cc1cc(NC(=O)CSc2nc(C(C)C)nc3ccccc23)no1	45*	1	4	95	-9	-1	28*
Cc1cccc(N(CC(=O)Nc2ccc(F)cc2)S(C)(=O)=O)c1	-2	9	55*	107	-2	-3	.
Cc1ccc(S(=O)(=O)NC2CCCc3ccccc32)cc1C (centres undefined)	-1	0	1	91	9	4	.
N#CCCN(C(=O)CSc1nc(-c2ccccc2)cn1N)c1ccc(F)cc1	2	-15	-1	102	-11	-5	.
COc1ccccc1NC(=O)CSc1nnc(COc2ccc(Cl)cc2)n1Cc1ccco1	10	5	-4	100	-3	-2	.
CC1=NOC(=O)/C1=C\c1ccc(-c2cc(Cl)ccc2Cl)o1	-1	11	3	145	7	10	.
CCCCn1c(N2CCC(Cc3ccccc3)CC2)nc2c1c(=O)[nH]c(=O)n2C	6	2	-5	54	0	22	.
SMILES	FAK inh	Smad3 inh	Calb biofilm kill	ERa SRC1 pot	ERb coact inh	ERa SRC1 inh	FAK inh confirm
COc1ccc([N+](=O)[O-])cc1COc1cc(C)cc2oc(=O)cc(-c3ccccc3)c12	27*	.	.	.	.	.	22*
Cc1ccc(S(=O)(=O)c2c(N)n(/N=C/c3ccco3)c3nc4ccccc4nc23)cc1	-7	-10	3	112	24	0	.
CN1Cc2cc(C(=O)c3cc(Cl)cc(CSc4ncccn4)c3O)cnc2NC1=O	-6	-12	8	123	21	56*	.
COCCNC(=O)C(c1ccc(C)o1)N(C(=O)c1snc(C(N)=O)c1N)c1cccc(C)c1 (centres undefined)	20*	8	0	108	-1	-4	6
O=c1[nH]c(Cn2nnc(-c3ccccc3)n2)nc2scc(-c3ccccc3)c12	-4	4	6	120	11	5	.
Cc1ccc(CNC(=O)C2CCCN(c3nc4ccccc4o3)C2)cc1 (centres undefined)	.	-13	0	114	49	-12	.
COc1ccc(-c2oc3ncnc(NCCCN4CCOCC4)c3c2-c2ccc(OC)cc2)cc1	34*	-6	6	82	-3	-2	9
CC(=O)c1ccc(NCC(=O)N2CCN(c3ccccc3)CC2)cc1	20*	6	6	59	57*	85*	19*
CCN(CCO)c1nc(SC)nc2c1sc1nc(-c3ccco3)c3c(c12)CCC3	72*	.	.	.	.	.	1
O=C1c2ccccc2NC(c2ccc(F)cc2)N1Cc1ccco1 (centres undefined)	5	1	3	108	15	-4	.
CCOc1ccccc1N1CSC2=C(C#N)C(c3c(OC)ccc4ccccc34)CC(=O)N2C1 (centres undefined)	3	36	-3	376*	17	-2	.
Cc1cc(N2C(=O)C3CC=CCC3C2=O)no1 (centres undefined)	-2	4	8	104	1	-5	.
Cc1csc(SCC(=O)c2cc(C)n(Cc3cccs3)c2C)n1	1	6	2	73	-9	-4	.
CCCSc1nc2c(cnn2-c2ccc(Cl)cc2)c(=O)[nH]1	-2	.	.	.	.	.	.
Cc1cccc(NC(=O)CSc2nc3ccccc3o2)c1	0	.	.	.	.	.	.
O=C(c1ccc(NS(=O)(=O)c2cccs2)cc1)N1CCCCC1	25*	-9	-6	114	-9	1	12
O=C1Cc2ccccc2C(=O)N1Cc1ccccc1	54*	24	1	98	-11	4	28*
CN1C(=O)/C(=C/c2ccccc2OCc2ccccc2F)NC1=S	21*	.	.	.	.	.	3
O=c1c2c([nH]c3ccc(Br)cc13)CCCC2	.	-4	3	83	6	8	.
O=C(O)/C=C/C(=O)N1Cc2cc3ccccc3nc2C1	.	-1	.	.	.	.	.
CC1(C)CCC(=O)N[C@H]1CC(=O)C[C@@H]1NC(=O)CCC1(C)C	.	-2	.	.	.	.	.
C=CCn1c(P(=O)(O)c2ccccc2)nc2ccccc21	35*	.	.	.	.	.	24*
